# Assay results from PubChem BioAssay (NCATS).
# Where “and” joins values, the source holds several entries; their conditions need not be identical. Identical values can stand only once. Results filed as inconclusive are left out. Entries that show only a call come without a potency. A number with no mark means an inactive call. Calls of active or inactive are those of the source. Calls come from the whole dose curve; as a rule, active = well fitted curve in the direction sought with a large enough effect; inconclusive = small, poorly fitted or top-dose-only effect, or another doubt; inactive = no such curve, though single readings can be large; an effect the other way counts as inactive or inconclusive.
# Tests used:
# [1] = target: Cytochrome P450 3A7 (Homo sapiens) (UniProt P24462); experiment: Cytochrome P450 family 3 subfamily A member 7 (CYP3A7) small molecule antagonists: luciferase biochemical qHTS assay (AID 1963596); note: nearly all actives have a fitted effect of over 40% in size; note: potency is the fitted concentration of half-maximal effect
# Sequence of Cytochrome P450 3A7 (Homo sapiens) (P24462 whole entry, looked up): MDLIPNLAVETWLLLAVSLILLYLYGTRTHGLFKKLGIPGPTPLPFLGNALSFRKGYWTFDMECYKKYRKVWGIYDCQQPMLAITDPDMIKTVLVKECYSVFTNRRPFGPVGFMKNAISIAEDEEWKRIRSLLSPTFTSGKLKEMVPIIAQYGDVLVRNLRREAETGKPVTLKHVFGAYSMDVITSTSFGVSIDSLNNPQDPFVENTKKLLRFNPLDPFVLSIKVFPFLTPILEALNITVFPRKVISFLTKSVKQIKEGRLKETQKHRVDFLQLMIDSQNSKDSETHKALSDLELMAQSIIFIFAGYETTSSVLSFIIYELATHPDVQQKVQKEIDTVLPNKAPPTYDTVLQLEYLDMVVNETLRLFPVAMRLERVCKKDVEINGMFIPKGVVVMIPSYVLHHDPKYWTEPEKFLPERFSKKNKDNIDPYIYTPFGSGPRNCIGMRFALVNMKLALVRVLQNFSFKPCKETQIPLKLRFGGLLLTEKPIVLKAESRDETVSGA
# In short: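 Enzyme-substrate mix + cpd (DMSO), 10 min RT; + NADPH regen system, 1 h RT; + luciferin detection reagent, 20 min RT; luminescence read. Proluciferin substrate, P450-Glo format, 1536-well qHTS.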
# [2] = Viability qHTS for spleen associated tyrosine kinase inhibitor (SYKi) naive MV4-11 cells (AID 1963823); note: nearly all actives have a fitted effect of over 40% in size; note: potency is the fitted concentration of half-maximal effect
# In short: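 Read-out: CellTiter-Glo luminescence. Exposure: 72 hr, 37 C, 5% CO2, 95% humidity. Cells: MV4-11 without SYK inhibitor history, 500/well, qHTS format.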
# [3] = Viability qHTS for spleen associated tyrosine kinase inhibitor (SYKi) drug resistant MV4-11 cells (AID 1963824); note: nearly all actives have a fitted effect of over 35% in size; note: potency is the fitted concentration of half-maximal effect
# In short: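 CellTiter-Glo luminescence, read 10 min after reagent addition, reports viability after a 72 hr compound exposure. Cells are an MV4-11 line made resistant to SYK inhibition, seeded at 500 per well onto compound-containing plates.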
# [4] = Quantitative highthroughput screen to assess conditional lethalithy of NOMO1 cells grown in RPMI1640 with untreated serum (RPMI+s) (AID 1963876); note: nearly all actives have a fitted effect of over 35% in size; note: potency is the fitted concentration of half-maximal effect
# In short: (§1)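 Each medium arm—HPLM with 10% dialyzed FBS, or RPMI1640 with 5 mM glucose and 10% untreated or dialyzed FBS—was screened against an 11-point, 3-fold compound titration for 48 h at 37 °C, with CellTiter-Glo luminescence as endpoint.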
# [5] = Quantitative highthroughput screen to assess conditional lethalithy of NOMO1 cells grown in RPMI1640 with dialyzed fetal bovine serum (RPMI+ds) (AID 1963877); note: nearly all actives have a fitted effect of over 30% in size; note: potency is the fitted concentration of half-maximal effect; for Viability: series mostly up to about 46 µM
# In short: as §1
# [6] = Quantitative highthroughput screen to assess conditional lethalithy of NOMO1 cells grown in Human Plasma-Like Medium with dialyzed fetal bovine serum (HPLM+ds) (AID 1963878); note: nearly all actives have a fitted effect of over 35% in size; note: potency is the fitted concentration of half-maximal effect
# In short: as §1
# [7] = Quantitative highthroughput screen to assess conditional lethalithy of P12 Ichikawa cells grown in Human Plasma-Like Medium with dialyzed fetal bovine serum (HPLM+ds) (AID 1963879); conditions: Potency: viability; note: nearly all actives have a fitted effect of over 35% in size; note: potency is the fitted concentration of half-maximal effect; for Viability: series mostly up to about 46 µM
# In short: as §1
# [8] = Quantitative highthroughput screen to assess conditional lethalithy of P12 Ichikawa cells grown in RPMI1640 with dialyzed fetal bovine serum (RPMI+ds) (AID 1963880); conditions: Potency: P12-Ichikawa viability; note: nearly all actives have a fitted effect of over 35% in size; note: potency is the fitted concentration of half-maximal effect
# In short: as §1
# [9] = Quantitative highthroughput screen to assess conditional lethalithy of P12 Ichikawa cells grown in RPMI1640 with untreated serum (RPMI+s) (AID 1963881); conditions: Potency: viability; note: nearly all actives have a fitted effect of over 35% in size; note: potency is the fitted concentration of half-maximal effect; for Viability: series mostly up to about 46 µM
# In short: as §1
# [10] = Quantitative highthroughput screen to assess conditional lethalithy of SEM cells grown in Human Plasma-Like Medium with dialyzed fetal bovine serum (HPLM+ds) (AID 1963882); note: nearly all actives have a fitted effect of over 35% in size; note: potency is the fitted concentration of half-maximal effect; for Viability: series mostly up to about 46 µM
# In short: as §1
# [11] = Quantitative highthroughput screen to assess conditional lethalithy of SEM cells grown in RPMI1640 with unreated serum (RPMI+s) (AID 1963883); note: nearly all actives have a fitted effect of over 35% in size; note: potency is the fitted concentration of half-maximal effect
# In short: as §1
# [12] = Quantitative highthroughput screen to assess conditional lethalithy of SEM cells grown in RPMI1640 with dialyzed fetal bovine serum (RPMI+ds) (AID 1963884); note: nearly all actives have a fitted effect of over 35% in size; note: potency is the fitted concentration of half-maximal effect; for Viability: series mostly up to about 46 µM
# In short: as §1
# [13] = Cellular viability qHTS for adrenocortical cancer (ACC) cell line SW-13 (AID 1963989); conditions: SW-13 ACC cells viability, CellTiter-Glo, 48 h; activity (max response): hits give low values;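 note: cells grown in serum-free medium with ITS supplement; nearly all actives have a fitted effect of over 65% in size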
# In short: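 Viability was read as CellTiter-Glo luminescence after 48 h compound treatment (up to 46 uM final) of SW-13 cells grown serum-free; titration curves were fit with a four-parameter logistic model to give IC50 and efficacy.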
# [14] = Cellular viability qHTS for adrenocortical cancer (ACC) cell line NCI-H295R (AID 1963990); note: nearly all actives have a fitted effect of over 60% in size
# In short: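 CellTiter-Glo ATP luminescence, read 48 h after compound addition, measured viability of NCI-H295R adrenocortical cells grown serum-free with ITS. Final concentrations spanned up to 46 uM. Data normalized to DMSO and doxorubicin, fitted for IC50 and maximal response.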
smiles,measurement,setting,value
NS(=O)(=O)c1cc2c(cc1Cl)NCNS2(=O)=O,Potency,[1],inactive
same,Potency,[2],inactive
same,Potency,[3],inactive
same,Potency,[4],inactive
same,Potency,[5],inactive
same,Potency,[6],inactive
same,Potency,[7],inactive
same,Potency,[8],inactive
same,Potency,[9],inactive
same,Potency,[10],inactive
same,Potency,[11],inactive
same,Potency,[12],inactive
same,activity (max response),[13],11.9% and 0.967%
Nc1nc(F)nc2c1ncn2[C@@H]1O[C@H](CO)[C@@H](O)[C@@H]1O,Potency,[1],inactive
same,Potency,[2],10.5 µM (active) and 16.8 µM (active) and 14.6 µM (active)
same,Potency,[3],13.2 µM (active) and 14.6 µM (active)
same,Potency,[4],469 nM (active)
same,Potency,[5],372 nM (active)
same,Potency,[6],418 nM (active)
same,Potency,[7],469 nM (active)
same,Potency,[8],372 nM (active)
same,Potency,[9],526 nM (active)
same,Potency,[10],93.5 nM (active)
same,Potency,[11],105 nM (active)
same,Potency,[12],74.3 nM (active)
CC(C)(C(=O)c1cccnc1)c1cccnc1,Potency,[1],inactive
same,Potency,[2],inactive
same,Potency,[3],inactive
O=C1N(CC2CCCCN2)CCN1c1ccccc1 (stereo not drawn),Potency,[1],inactive
same,Potency,[2],inactive
same,Potency,[3],inactive
c1cc(OCCCN2CCCCC2)ccc1CN1CCCCC1,Potency,[1],inactive
same,Potency,[2],inactive
same,Potency,[3],inactive
COc1ccc(C2=N[C@@H](c3ccc(Cl)cc3)[C@@H](c3ccc(Cl)cc3)N2C(=O)N2CCNC(=O)C2)c(OC(C)C)c1,Potency,[1],inactive
same,Potency,[2],20.6 µM (active)
same,Potency,[3],10.3 µM (active)
CCc1cc(CN2CC(C(=O)O)C2)sc1-c1noc(-c2ccc(Oc3ccccc3)cc2)n1,Potency,[1],inactive
same,Potency,[2],inactive
same,Potency,[3],inactive
O=S(=O)(c1ccc(Cl)cc1)N1CCN(c2ccnc3cc(Cl)ccc23)CC1,Potency,[1],inactive
same,Potency,[2],16.4 µM (active)
same,Potency,[3],16.4 µM (active)
COc1cc(N2CCOCC2)ccc1Nc1ncc(Cl)c(Nc2ccccc2NS(C)(=O)=O)n1,Potency,[1],inactive
same,Potency,[2],0.103 µM (active)
same,Potency,[3],0.206 µM (active)
CC(NC(=O)C(O)C(C)C)C(=O)NC1C(=O)N(C)CCc2ccccc21 (stereo not drawn),Potency,[1],inactive
same,Potency,[2],inactive
same,Potency,[3],inactive
CCOC(=O)N1CCC(NCCNC(=O)c2ccccc2C)CC1,Potency,[1],inactive
same,Potency,[2],inactive
same,Potency,[3],inactive
O=C(C1CC1)N1CC[C@@H](Cc2n[nH]c(=O)n2-c2ccc(-c3ccc4occc4c3)cc2)C1,Potency,[1],536 nM (active)
same,Potency,[2],inactive
same,Potency,[3],18.6 µM (active)
same,Potency,[4],inactive
same,Potency,[5],inactive
same,Potency,[6],inactive
same,Potency,[7],inactive
same,Potency,[8],inactive
same,Potency,[9],inactive
O=C(Nc1cccc(C(F)(F)F)c1)Nc1ccc(Br)cc1-c1nn[nH]n1,Potency,[1],inactive
same,Potency,[2],inactive
same,Potency,[3],inactive
C[C@@H](NC(=O)C(=O)c1c[nH]c2ccc([N+](=O)[O-])cc12)c1ccccc1,Potency,[1],inactive
same,Potency,[2],inactive
same,Potency,[3],4.11 µM (active)
CC(C)(C)OC(=O)N1CCC(OCc2nc(-c3ccncc3)no2)CC1,Potency,[1],inactive
same,Potency,[2],inactive
same,Potency,[3],inactive
FC(F)(F)c1cc(C(F)(F)F)c2ccc3nc(-c4nnco4)cn3c2n1,Potency,[1],inactive
same,Potency,[2],inactive
same,Potency,[3],inactive
CCC(C)(C)C1CCc2c(sc(NC(=O)c3ccc(Br)cc3)c2C#N)C1 (stereo not drawn),Potency,[1],inactive
same,Potency,[2],inactive
same,Potency,[3],inactive
NCCc1ccn[nH]1,Potency,[1],inactive
same,Potency,[2],inactive
same,Potency,[3],inactive
COc1cccc(NC[C@@H](O)Cn2c3ccc(Br)cc3c3cc(Br)ccc32)c1,Potency,[1],inactive
same,Potency,[2],18.4 µM (active)
same,Potency,[3],16.4 µM (active)
CN(C)CC(=O)N1CCC(c2ccc(NC(=O)c3ncc(C#N)[nH]3)c(C3=CCCCC3)c2)CC1,Potency,[1],inactive
same,Potency,[2],73.1 nM (active) and 74.2 nM (active)
same,Potency,[3],41.1 nM (active) and 148 nM (active)
same,Potency,[4],inactive
same,Potency,[5],inactive
same,Potency,[6],inactive
same,Potency,[7],inactive
same,Potency,[8],inactive
CC[C@H]1OC(=O)C[C@@H](O)[C@H](C)[C@@H](O[C@@H]2O[C@H](C)[C@@H](O)[C@H](N(C)C)[C@H]2O)[C@@H](CCN2C[C@H](C)C[C@H](C)C2)C[C@@H](C)C(=O)/C=C/C(C)=C/[C@@H]1CO[C@@H]1O[C@H](C)[C@@H](O)[C@@H](OC)[C@H]1OC,Potency,[1],inactive
same,Potency,[2],inactive
same,Potency,[3],inactive
CCn1cc(C(=O)O)c(=O)c2cc(F)c(N3CCNC(C)C3)c(F)c21 (stereo not drawn),Potency,[1],inactive
same,Potency,[2],inactive
same,Potency,[3],inactive
same,Potency,[4],inactive
same,Potency,[5],inactive
same,Potency,[6],inactive
same,Potency,[7],inactive
same,Potency,[8],inactive
same,Potency,[10],inactive
same,Potency,[11],inactive
same,Potency,[12],inactive
same,Potency,[14],inactive
O=NN(CCCl)C(=O)NC1CCCCC1,Potency,[1],inactive
same,Potency,[2],inactive
same,Potency,[3],inactive
same,Potency,[4],inactive
same,Potency,[5],inactive
same,Potency,[6],inactive
same,Potency,[7],inactive
same,Potency,[8],inactive
same,Potency,[9],inactive
same,Potency,[10],inactive
same,Potency,[11],inactive
same,activity (max response),[13],15.5% and -13.1%
same,Potency,[14],inactive
